# Source: PubChem BioAssay (NCATS)
# Where “and” joins values, the source holds several entries; their conditions need not be identical. Identical values can stand only once. Records with an inconclusive call do not appear. Calls of active or inactive are those of the source. Calls follow the shape of the dose curve; as a rule, active = well fitted inhibition curve with a large enough effect; inconclusive = small, poorly fitted or top-dose-only effect; inactive = flat fitted curve, though single readings scatter.
# Target: Ubiquitin carboxyl-terminal hydrolase 1 (Homo sapiens) (UniProt O94782)
# Assay: Inhibitors of USP1/UAF1: Pilot qHTS (AID 504865); also: nearly all actives have a fitted effect of over 35% in size;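 as to activity change, negative = inhibition: rhodamine fluorescence freed from ubiquitin-rhodamine substrate followed over time; top concentration of the series differs between compounds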
# Conditions: purified USP1/UAF1, Ub-rhodamine cleavage fluorescence; series mostly up to 114 µM; activity change, negative = inhibition: at the top concentration
# Text: Deubiquitinating enzymes (DUBs) are a class of enzymes that can cleave isopeptide bond formed between the C-terminal carboxylate of ubiquitin and a lysine side-chain amino group on the target protein. Among them, ubiquitin specific proteases (USPs) constitute the largest DUB family. Human USPs are emerging as promising targets for pharmacological intervention because of their connection to a number of human diseases, including prostate, colon and breast cancer (1, 2), pediatric acute lymphoblastic leukemia (3), and familial cylindromatosis (4). The advantage of inhibiting USPs lies in the potential specificity of therapeutic intervention that can lead to better efficacy and reduce nonspecific side effects.
# In a collaboration between the University of Delaware and the NIH Chemical Genomics Center, a high-throughput screen assay was developed to screen for USP1/UAF1 inhibitors. This miniaturized assay has a fluorescent read-out and is used to screen the NIH Molecular Libraries Small Molecule Repository (MLSMR) in order to identify a small molecule that inhibits USP1.
# NIH Chemical Genomics Center [NCGC]
# NIH Molecular Libraries Probe Centers Network [MLPCN]
# Assay Submitter (PI): Zhihao Zhuang, University of Delaware
# 1. Priolo, C., et al. (2006) The isopeptidase USP2a protects human prostate cancer from apoptosis. Cancer Res 66, 8625-8632
# 2. Popov, N., et al. (2007) The ubiquitin-specific protease USP28 is required for MYC stability. Nat Cell Biol 9, 765-774
# 3. De Pitta, C., et al. (2005) A leukemia-enriched cDNA microarray platform identifies new transcripts with relevance to the biology of pediatric acute lymphoblastic leukemia. Haematologica 90, 890-898
# 4. Kovalenko, A., et al. (2003) The tumour suppressor CYLD negatively regulates NF-kappaB signalling by deubiquitination. Nature 424, 801-805
# 3 microliters of reagents (buffer in columns 3 and 4 as negative control and 1nM USP1/UAF1 complex in columns 1, 2, and 5-48) are dispensed into Greiner black solid bottom 1536-well assay plates. Compounds are then transferred via Kalypsys pin tool equipped with 1536-pin array (10nl slotted pins, V&P Scientific, San Diego, CA). Following an incubation step of 15 min at room temperature, 1ul of Ub-Rho substrate (150nM final concentration) is added to initiate the reaction. The plates are immediately centrifuged at 1000 rpm for 15 seconds, and subsequently transferred to a ViewLux high-throughput CCD imager (PerkinElmer) wherein kinetic measurements of fluorescence are acquired using 480 nm excitation/540 nm emission filter set (6 reads every 60 seconds, see Table 1). All reagents are diluted in an assay buffer consisting of 50mM HEPES (pH 7.8), 0.5mM EDTA, 0.1 mg/ml BSA, 1mM TCEP, and 0.01% Tween-20.
# % is scaled to controls: 0 for no effect and ±100 for the full control effect; potency is read from the fitted curve at half-maximal effect.
# Chain of Ubiquitin carboxyl-terminal hydrolase 1 (Homo sapiens) (O94782 whole entry, looked up): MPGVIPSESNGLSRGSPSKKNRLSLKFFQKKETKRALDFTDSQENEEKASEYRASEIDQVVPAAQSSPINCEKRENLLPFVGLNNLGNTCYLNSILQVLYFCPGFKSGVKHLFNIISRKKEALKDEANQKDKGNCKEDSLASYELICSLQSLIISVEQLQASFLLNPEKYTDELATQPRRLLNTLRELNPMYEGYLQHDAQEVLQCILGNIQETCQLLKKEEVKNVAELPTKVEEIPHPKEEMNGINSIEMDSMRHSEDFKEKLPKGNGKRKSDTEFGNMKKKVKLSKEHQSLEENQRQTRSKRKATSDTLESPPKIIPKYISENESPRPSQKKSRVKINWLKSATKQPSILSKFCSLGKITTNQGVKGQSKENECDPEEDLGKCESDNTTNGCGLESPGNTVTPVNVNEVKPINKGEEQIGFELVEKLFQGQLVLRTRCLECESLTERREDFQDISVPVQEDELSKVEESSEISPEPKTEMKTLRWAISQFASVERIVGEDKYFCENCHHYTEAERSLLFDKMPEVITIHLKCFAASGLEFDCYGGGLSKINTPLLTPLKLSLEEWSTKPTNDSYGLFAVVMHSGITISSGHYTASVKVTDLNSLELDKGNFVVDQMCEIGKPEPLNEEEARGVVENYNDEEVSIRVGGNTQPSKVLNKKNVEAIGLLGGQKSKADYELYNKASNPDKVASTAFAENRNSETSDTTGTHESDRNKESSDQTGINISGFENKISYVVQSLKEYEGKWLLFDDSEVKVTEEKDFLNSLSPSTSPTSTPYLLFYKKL
SMILES,"activity change, negative = inhibition",Potency
c1ccc2ccccc2c1,-5.79% (inactive),
CCc1ccc(S(=O)(=O)O)cc1,-0.467% (inactive),
CO,-0.777% (inactive),
CCCOC(=O)c1ccccc1O,-2.68% (inactive),
CC/C(=C(/CC)c1ccc(OP(=O)(O)O)cc1)c1ccc(OP(=O)(O)O)cc1,-3.1% (inactive),
Cc1cc(-c2ccc(N=Nc3ccc4c(S(=O)(=O)O)cc(S(=O)(=O)O)c(N)c4c3O)c(C)c2)ccc1N=Nc1ccc2c(S(=O)(=O)O)cc(S(=O)(=O)O)c(N)c2c1O,,11.2 µM (active) and 25.1 µM (active)
O=C(CCCN1CCC(C(=O)c2ccc(F)cc2)CC1)c1ccc(F)cc1,-8.71% (inactive),
Cc1cc(-c2ccc(N=Nc3c(S(=O)(=O)O)cc4cc(S(=O)(=O)O)cc(N)c4c3O)c(C)c2)ccc1N=Nc1c(S(=O)(=O)O)cc2cc(S(=O)(=O)O)cc(N)c2c1O,,8.91 µM (active)
CC(C)CCC[C@@H](C)[C@H]1CC[C@H]2[C@@H]3CC[C@@H]4C[C@H](O)CC[C@]4(C)[C@H]3CC[C@]12C,-1.59% (inactive),
O=C1c2ccccc2C(=O)C1c1ccc(Cl)cc1,-11.6% (inactive),
OB(O)O,0.161% (inactive),
CN1CCc2c(c3ccccc3n2Cc2ccccc2)C1,-10.2% [at 54.9 µM] (inactive),
C=Cc1ccc(S(=O)(=O)O)cc1,-0.238% (inactive),
CC1C(=O)CC2C3(C)CCC2(C(C)C(=O)O)C(=O)C13 (stereo not given),-2.2% (inactive),
O=P(O)(O)O,-1.05% (inactive),
CNC(=O)c1c(I)c(C(=O)NCC(=O)Nc2c(I)c(C(=O)O)c(I)c(C(=O)NCCO)c2I)c(I)c(N(C)C(C)=O)c1I,2.45% [at 54.9 µM] (inactive),
CCOC(=O)C1=C(COCCN)NC(C)=C(C(=O)OC)C1c1ccccc1Cl (stereo not given),-13.7% (inactive),
NCCO/C=C/[C@H](N)C(=O)O,2.08% (inactive),
CC(C)CCCC(C)NC(C)C (stereo not given),-7.89% (inactive),
O=C(CCCCCCCCCCCCC1CCCC1)Nc1ccc(S(=O)(=O)c2ccc(NC(=O)CCCCCCCCCCCCC3CCCC3)cc2)cc1,20.7% (inactive),

SMILES,"activity change, negative = inhibition",Potency
O=P(O)(O)OC[C@H]1O[C@](O)(COP(=O)(O)O)[C@@H](O)[C@@H]1O,-7.33% (inactive),
CC(=O)Oc1cccc(C(=O)O)c1OC(C)=O,-9.59% (inactive),
Cc1nc(NS(=O)(=O)c2ccc(N)cc2)nc(C)c1Br,-11.3% (inactive),
C=CC[N+]1([C@H]2C[C@H]3[C@@H]4CC[C@H]5C[C@H](O)[C@@H](N6CCOCC6)C[C@]5(C)[C@H]4CC[C@]3(C)[C@H]2OC(C)=O)CCCC1,-2.84% (inactive),
S=C=Nc1ccc(N=C=S)cc1,-8.21% (inactive),
Cc1cccc(Nc2ncccc2C(=O)O)c1C,-10.3% (inactive),
COC(=O)C(CN)c1c[nH]c2ccc(OC)cc12 (stereo not given),2.57% (inactive),
O=C(O)/C=C/C(=O)Nc1ccc(S(=O)(=O)Nc2nccs2)cc1,-8.19% (inactive),
OCC(O)CO,-4.76% (inactive),
C[C@@](Cc1ccc(O)c(O)c1)(NN)C(=O)O,-10.2% (inactive),
O=C(O)COc1ccccc1/C=N/NC(=O)c1ccncc1,-6.34% (inactive),
CN1C(=O)OC(C)(C)C1=O,0.214% [at 54.9 µM] (inactive),
CN(C)C=Nc1c(I)cc(I)c(CCC(=O)O)c1I,-12.1% (inactive),
CCOC(=O)c1c[nH]c2cc(OCC(C)C)c(OCC(C)C)cc2c1=O,-6.26% (inactive),
O=C1[O][Bi][O]c2ccccc21,-2.06% (inactive),
C/C=C/C=C/C(=O)O,1.14% (inactive),
O=C1CCC(=O)N1CO,-2.86% (inactive),
CC(CC=O)CCCC(C)(C)O (stereo not given),-9.96% (inactive),
Cc1ccc(S(=O)(=O)O)cc1C,-11.6% (inactive),
COc1ccc(C(=O)CCC(=O)O)c2ccccc12,-3.83% (inactive),
